Data taken from PubChem BioAssay (NCATS).
Inconclusive results are not listed. A call without a number means that no potency is given here. The source made the active and inactive calls. Calls come from the whole dose curve; tested in HEK293 reporter line.

Experiment: qHTS for Inhibitors of the Functional Ribonucleoprotein Complex (vRNP) of Lassa (LASV) Arenavirus: LASV Primary Screen - GLuc reporter signal (AID 1347082); note: nearly all actives have a fitted effect of over 60% in size
Details: LASV minigenome vRNP, Gaussia luciferase reporter; series mostly up to 57.5 µM
Potency is the fitted concentration of half-maximal effect.

SMILES	Potency
CC(NCc1ccc2c(c1)nc(NC(=O)c1ccc(-c3cn[nH]c3)s1)n2CC(C)(C)O)C(C)(C)C (stereo unspecified)	1.93 µM (active)
O=C(Nc1cccc(Cl)c1)Nc1ncc(CCNc2ncnc3ccsc23)s1	inactive
CCc1cc(Nc2nccc(-c3c(-c4ccc(OC)c(C(=O)Nc5c(F)cccc5F)c4)nc4ccccn34)n2)c(OC)cc1N1CCC(N2CCN(S(C)(=O)=O)CC2)CC1	inactive
C[C@@H](N)C1CCC(C(=O)Nc2ccncc2)CC1 (stereo partly specified)	inactive
CN(C)C1CCN(C(=O)c2ccc(NC(=O)Nc3nc(N4CCOCC4)nc(N4CCOCC4)n3)cc2)CC1	0.243 µM (active)
CC(=O)N[C@@H](CCC(N)=O)C(=O)O	inactive
NCCS	inactive
CC(=O)OCCN1C(=O)c2c(C)nc3ccc(S(=O)(=O)N4CCOCC4)cc3c2C1=O	inactive
O=C(Nc1cc(Cl)cc2c1[nH]c1cnccc12)c1cccnc1	24.3 µM (active)
COc1ccc(-c2ccc3c(N4CCOCC4)nc(N4C[C@@H](C)O[C@@H](C)C4)nc3n2)cc1CO	0.344 µM (active)
Nc1ccccc1NC(=O)c1ccc(CNc2nccc(-c3cccnc3)n2)cc1	inactive
C=CC(=O)Nc1cccc(Oc2nc(Nc3ccc(N4CCN(C)CC4)cc3OC)ncc2Cl)c1	inactive
CC(C)(C)c1cnc(CSc2cnc(NC(=O)C3CCNCC3)s2)o1	6.11 µM (active)
O=C(NC1CCNCC1)c1[nH]ncc1NC(=O)c1c(Cl)cccc1Cl	3.43 µM (active)
CCn1cc(C(=O)O)c(=O)c2cc3c(cc21)OCO3	inactive
C[C@@]12O[C@@H](C[C@]1(O)CO)n1c3ccccc3c3c4c(c5c6ccccc6n2c5c31)CNC4=O	9.68 µM (active)
